According to PubChem BioAssay AID720697 (Broad Institute, 2013):
Potency and affinity values are given separately. Records with an inconclusive call do not appear. Entries that show only a call come without a potency. Unmarked numbers belong to inactive results. Active and inactive are the calls of the source.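 Rule for the calls: active = signal loss with fitted half-maximal concentration at or below twice the top valid tested dose in every test run; inconclusive = runs disagree, flat 30 to 70% signal loss, or poor fit; inactive = all runs flat, opposite direction, or potency beyond limit.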

Assay: HEK293T cytotoxicity, dose response, cytotoxicity control for miR-122 modulator project, cell-based, inhibitor set, cherry-pick, set 2 (AID 720697)
Details: HEK293T viability, CellTiter-Glo luminescence, 48 h; series mostly up to 26 µM

Compound	outcome	activity change, negative = cytotoxicity
C[C@@H]1CN([C@@H](C)CO)C(=O)Cc2cc(NC(=O)C3CCCCC3)ccc2O[C@H]1CN(C)Cc1ccc(-c2ccccc2)cc1	inactive	
CN1C(=O)c2cc(NC(=O)c3ccc(C(F)(F)F)cc3)ccc2OC[C@H]2O[C@H](CC(=O)O)CC[C@@H]21	inactive	
C[C@@H]1CN([C@@H](C)CO)S(=O)(=O)c2ccc(C3=CCCCC3)cc2O[C@@H]1CN(C)C(=O)Cc1ccncc1	inactive	
C[C@@H]1CN([C@@H](C)CO)C(=O)c2cccc(NS(C)(=O)=O)c2O[C@H]1CN(C)S(=O)(=O)c1ccc(Cl)cc1	inactive	
CC(=O)Nc1ccc2c(c1)C(=O)N(C)[C@H]1CC[C@@H](CC(=O)NCc3ccc4c(c3)OCO4)O[C@@H]1CO2	inactive	
N#Cc1ccc(C(=O)Nc2ccc(N3CCN(C(=O)c4ccco4)CC3)cc2)c(F)c1		-30.3% [at 6 µM]
COC(=O)C[C@@H]1CC[C@H]2[C@@H](COc3ccc(NC(=O)c4ccc(F)c(F)c4)cc3C(=O)N2C)O1	inactive	
CN1C(=O)c2cc(NC(=O)c3cccs3)ccc2OC[C@H]2O[C@@H](CC(=O)NCCN3CCCCC3)CC[C@H]21	inactive	
CO[C@@H]1CN(C)C(=O)c2ccc(NS(=O)(=O)c3cccc(F)c3)cc2OC[C@@H](C)NC[C@H]1C	inactive	
Cc1cccc(NC(=O)Nc2ccc3c(c2)C(=O)N(C)[C@@H]2CC[C@@H](CC(=O)NCc4ccccc4Cl)O[C@H]2CO3)c1	inactive	
COCC(=O)N(C[C@H]1[C@H](c2ccccc2)[C@@H](CO)N1C(=O)NC(C)C)C(C)C	inactive	
C[C@@H]1CN([C@@H](C)CO)S(=O)(=O)c2ccc(C#CC3(O)CCCC3)cc2O[C@@H]1CN(C)C(=O)c1cccnc1	inactive	
CCC(=O)Nc1ccc2c(c1)C(=O)N(C)[C@@H]1CC[C@H](CC(=O)NCCN3CCCCC3)O[C@H]1CO2	inactive	
CN1C(=O)c2cc(NC(=O)c3cccc(F)c3)ccc2OC[C@H]2O[C@H](CC(=O)O)CC[C@H]21	inactive	
CCCCN(CCCC)C(=O)CN(C)S(=O)(=O)c1ccc2c(c1)n(C)c(=O)c(=O)n2C	inactive	
C[C@@H]1CN([C@H](C)CO)S(=O)(=O)c2ccc(-c3ccccc3)cc2O[C@@H]1CN(C)C(=O)c1ccc2c(c1)OCO2	inactive	
COCC(=O)N(C)C[C@H]1Oc2cc(C#Cc3cccnc3)ccc2S(=O)(=O)N([C@@H](C)CO)C[C@@H]1C	inactive	
O=C(c1ccc(CNc2c(NC3CCCCC3)c(=O)c2=O)cc1)N1CCc2ccccc21	inactive	
O=C(Nc1ccc(CN2CCOCC2)cc1)c1ccc(-c2ccc(Cl)cc2Cl)o1	inactive	
C/C=C/c1ccc([C@H]2[C@H](CO)N[C@H]2CN(C)S(=O)(=O)c2ccccc2)cc1	inactive	

Compound	outcome	activity change, negative = cytotoxicity
O=C(C1CC1)N(CCN(C(=O)C1CC1)c1ccccc1)c1ccccc1	inactive	
C[C@H]1CN([C@@H](C)CO)S(=O)(=O)c2ccc(C#CC3CCCCC3)cc2O[C@@H]1CN(C)C	inactive	
C/C=C/c1ccc([C@@H]2[C@H](CO)N[C@H]2CN(CC)C(=O)CN2CCOCC2)cc1	inactive	
COc1ccc(OC)c(Nc2cc(C)nc3ccc(C)cc23)c1		-30% [at 6 µM]
C[C@@H]1CN([C@@H](C)CO)C(=O)c2cccc(NC(=O)Nc3ccc4c(c3)OCO4)c2O[C@@H]1CN(C)Cc1ccc(Oc2ccccc2)cc1	inactive	
CNC(=O)C[C@@H]1CC[C@@H]2[C@@H](COc3ccc(NC(=O)Cc4cccs4)cc3C(=O)N2C)O1	inactive	
O=C(Nc1ncc(Cc2cccc(C(F)(F)F)c2)s1)c1ccc(-c2cccc([N+](=O)[O-])c2)o1		-25.5% [at 6 µM]
CO[C@@H]1CN(C)C(=O)c2cc(NC(=O)Nc3ccc(Cl)c(Cl)c3)ccc2OC[C@H](C)NC[C@H]1C	inactive	
CN1C(=O)c2cc(NS(=O)(=O)c3ccc(Cl)cc3)ccc2OC[C@H]2O[C@H](CC(=O)N3CCc4ccccc4C3)CC[C@@H]21	inactive	
C/C=C/c1ccc([C@@H]2[C@@H](CO)N[C@@H]2CN(C(=O)C2CCCC2)C(C)C)cc1	inactive	
CN1C(=O)c2cc(NC(=O)c3cccs3)ccc2OC[C@@H]2O[C@@H](CC(=O)O)CC[C@@H]21	inactive	
CN1C(=O)c2cc(NC(=O)Nc3ccc(Cl)cc3)ccc2OC[C@H]2O[C@H](CC(=O)NCCN3CCCCC3)CC[C@H]21	inactive	
CCC(=O)N(C)C[C@@H]1[C@@H](c2ccccc2)[C@H](CO)N1Cc1cccnc1	inactive	
CC(C)NC(=O)N1C[C@@H]2[C@H](c3ccccc31)[C@H](CO)N2Cc1ccccc1	inactive	
O=C(CC(F)(F)F)N1C[C@H]2[C@@H](c3ccccc31)[C@H](CO)N2C(=O)Cc1cccnc1	inactive	
CN1C(=O)c2cc(NC(=O)c3cccc(F)c3)ccc2OC[C@H]2O[C@H](CC(=O)N3CCc4ccccc4C3)CC[C@@H]21	inactive	
CN1C(=O)c2cc(NC(=O)Nc3ccccc3F)ccc2OC[C@@H]2O[C@@H](CC(=O)NCc3ccc(-c4ccccc4)cc3)CC[C@H]21	inactive	
COC(=O)c1nn(-c2ccccc2)c(Sc2ccc(Cl)cc2)c1/C=N/O	inactive	
CCC(=O)N1[C@@H](CO)[C@@H](c2ccccc2)[C@@H]1CN(C(C)C)S(C)(=O)=O	inactive	
